# The panel holds about 79,000 compounds, 15% with a hit somewhere; the sample as a whole holds those more often. A number with no mark means an inactive call. The source made the active and inactive calls. Cut-off read from the data, not from the text of the source: active = growth inhibition above about 70%; inactive = the rest. *1 amine or outer side, *2 acyl side, *3 side chain or, on linkers, in order; H or OH if unused. Where a SMILES comes first, the peptide text is derived from it. Bridges are numbered along the chain shown (N, C = ends). Roman numbers before positions name the chains, in order. [ ]: non-standard residue; d: D form. Actinocin(1to9) = Cc1c2oc3c(C)ccc(C(=O)[*:2])c3nc-2c(C(=O)[*:1])c(N)c1=O; NMeV = CN[CH](C(=O)O)C(C)C; Aze = O=C(O)[CH]1CCN1; Sar = CNCC(=O)O
# Key:
# [1] = NCI Yeast Anticancer Drug Screen. Data for the rad50 strain (AID 155);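 note: 0% = growth of vehicle-only cultures of the same strain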; conditions: S. cerevisiae rad50 strain growth inhibition; at 50.0 µM; hits give high values
# How it was run: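 Readout: growth inhibition relative to vehicle-treated cultures. Compound exposure was carried out in a genetically defined yeast strain deficient in DNA damage repair.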
# [2] = NCI Yeast Anticancer Drug Screen. Data for the mec2-1 strain (AID 157); conditions: S. cerevisiae mec2-1 strain, at 50.0 µM, hits give high values
# How it was run: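 mec2-1 yeast strain, carrying an alteration in DNA damage repair or cell cycle control, was exposed to compounds; growth inhibition was measured relative to vehicle-treated controls.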
# [3] = NCI Yeast Anticancer Drug Screen. Data for the sgs1 mgt1 strain (AID 161);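 note: 0% = growth of cultures given vehicle only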; conditions: S. cerevisiae sgs1 mgt1 strain, at 50.0 µM, hits give high values
# How it was run: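 Yeast cells carrying a defined DNA-repair defect were exposed to test compounds. Growth inhibition was measured relative to vehicle-treated controls.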
# [4] = NCI Yeast Anticancer Drug Screen. Data for the cln2 rad14 strain (AID 165);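 note: 0% = growth equal to vehicle treated cultures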; conditions: S. cerevisiae cln2 rad14 strain, at 50.0 µM, hits give high values
# How it was run: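 Yeast carrying cln2 and rad14 alterations (cell cycle control and DNA damage repair) were exposed to compounds. Growth inhibition was measured against vehicle-treated controls.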
# [5] = NCI Yeast Anticancer Drug Screen. Data for the bub3 strain (AID 167); conditions: S. cerevisiae bub3 mutant strain, at 50.0 µM, hits give high values
# How it was run: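 Readout: yeast growth inhibition, expressed relative to vehicle-only wells. The test organism is a mutant strain from a panel with lesions in DNA repair or checkpoint genes.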
# [6] = NCI Yeast Anticancer Drug Screen. Data for the mlh1 rad18 strain (AID 175); conditions: S. cerevisiae mlh1 rad18 strain growth inhibition; at 50.0 µM; hits give high values
# How it was run: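 Growth inhibition of the yeast strain was measured after compound exposure and expressed relative to vehicle-treated controls. The strain carries defined defects in DNA damage repair.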
SMILES,growth inhibition [1],growth inhibition [2],growth inhibition [3],growth inhibition [4],growth inhibition [5],growth inhibition [6]
S=c1[nH]ncc(SCc2ccccc2)c1SCc1ccccc1,2.95%,2.85%,-8.05%,-15.1%,7.1%,7.55%
N=c1nc2n(cc1F)C1OC(CO)C(O)C1O2 (stereo not given),-18.1%,7.7%,15.3%,-37.3%,-0.1%,-8%
CC(=O)O[C@H]1CC[C@]2(C)[C@H]3C(=O)C=C4[C@@H]5C[C@@](C)(C(=O)O)CC[C@]5(C)CC[C@@]4(C)[C@]3(C)CC[C@H]2C1(C)C,31.2%,23.8%,41.5%,52.1%,26%,-5.75%
Nc1ncnc2nc[nH]c12,-8.7%,-6.7%,13.9%,-24.7%,-12.1%,-5.7%
O=C(O)[Si](c1ccccc1)(c1ccccc1)c1ccccc1,43.7%,25.9%,39.6%,4.8%,20.1%,48.1%
O=C1NC(=O)[C@@H](OCC2CCCCC2)[C@@H]2OCC3OC(C(O)C3O)C12 (stereo not given in full),-33.9%,-3.1%,9.9%,23.2%,10.3%,-5.7%
Clc1ccc(C=Nc2ccccc2)c(Cl)c1,23.9%,10.8%,20.9%,11.5%,-2.75%,26.6%
CCN(CCO)CC(=O)c1ccc(Cl)c(Cl)c1,0.2%,-12.5%,-6.95%,-13.8%,16.1%,-0.9%
C/C=C/C1N(C)CCCN1C,-2%,-7.55%,-7.25%,18%,-25.9%,8.55%
Cc1cncc(C)c1P(=O)(O)O,-10.3%,-6.1%,-9.05%,-19.8%,3.55%,3.65%
Cn1c(=O)c(C(=O)NC23CC4CC(CC(C4)C2)C3)c(O)c2ccccc21,-44.2%,-37%,-46.5%,-16.3%,-53%,-19.9%
O=C(O)c1cc(Cl)ccc1-c1ccc(Cl)cc1C(=O)Nc1ccc2c(c1)Cc1cc(Cl)cc(Cl)c1-2,96.2% (active),97.5% (active),97.8% (active),97.2% (active),95.6% (active),97.3% (active)
CN(C)c1ccc(/C(=N\O)c2cc[n+](C)cc2)cc1,-28.6%,-23.4%,-13.2%,-34.5%,-0.6%,0.85%
O=C1OC(c2ccc3c(c2)CCCC3)=C/C1=C/c1ccc2c(c1)OCO2,-13.4%,4%,14.1%,-25.1%,2.9%,-15.9%
COC(=O)CC[C@@H](NC(=O)C(C)NC(=O)COC1C(O)C(COC(=O)CCCCCCCCCCNC(=O)c2ccc([N+](=O)[O-])c3[nH]c4cc(Br)ccc4c(=O)c23)OC(OCc2ccccc2)C1NC(C)=O)C(N)=O (stereo not given in full),-14.5%,-10.7%,-17.6%,1.5%,-5.75%,-16.6%
CC(O)c1cccc(NC(=O)NC(C)(C)C)c1 (stereo not given),0.6%,3.05%,-5%,-74%,10.8%,-6%
Nc1ncnc2c1ncn2C1CCN(CCO)C1=O (stereo not given),-5.55%,-5.55%,-29.1%,-17.4%,-5.2%,-14.8%
NC(=O)NC(=O)c1ccco1,52.7%,-1.55%,28.9%,17.1%,-1.3%,16%
O=C(NCc1cccnc1)Nc1cccc2c(NC(=O)NCc3cccnc3)cccc12,-17.1%,-6.3%,5.8%,14.5%,-0.05%,13.9%
S=C1N(c2ccccc2)CCN1c1ccccc1,-15.2%,-14.9%,-21.9%,-17.2%,-18.9%,-2.65%

SMILES,growth inhibition [1],growth inhibition [2],growth inhibition [3],growth inhibition [4],growth inhibition [5],growth inhibition [6]
O=C1CCC(c2n[nH]c(=S)o2)N1 (stereo not given),-2.8%,22.7%,9.05%,-6.65%,13.2%,4.75%
CCN(CC)CCN1c2ccccc2Sc2ccc3ccccc3c21,37.5%,0.8%,2.7%,3.4%,38.5%,58.5%
COc1ccc(OC)c(NC(=O)Nc2cccc(C(C)=O)c2)c1,-12.2%,33.9%,33%,-55.4%,35.2%,22.6%
CSc1c(C#N)c(N)nc2c(N=Nc3ccc(Cl)cc3)c(N)nn12,8.75%,3.65%,-9.1%,-4.65%,-6.5%,-58%
CCCCC(O)(CCC)CCCC,-8.75%,-6.95%,3.75%,-36.9%,-1.25%,2.55%
COc1nc2c(c(=O)n1C)N(C(C)=O)C1C(N2)OCC(OC(C)=O)C1OC(C)=O (stereo not given),-13.4%,8.65%,-2.55%,5.45%,-7.6%,-32.1%
COc1ccccc1C(=O)c1ccccc1,-27.4%,-7.3%,-3.4%,-14.9%,-20.1%,-11.2%
Cc1ccc(S(=O)(=O)N2CCOCC2)cc1,-2.9%,-20.1%,-13.3%,15.5%,-0.7%,-30.4%
Nc1ncnc2nc(SC3OC(CO)C(O)C(O)C3O)[nH]c12 (stereo not given),10.2%,-9.65%,9.9%,-9%,12.8%,2.85%
CCCC(=O)OC(C)COc1ccccc1 (stereo not given),31.4%,5.8%,21.3%,-21.4%,13.4%,22.4%
CCC(=O)Nc1cc(Cl)ccc1C,46.6%,31.4%,26.3%,23.4%,9.25%,26.3%
COC(=O)C(=O)C1CCc2c(ccc3c2CCCC3)C1 (stereo not given),0.8%,17.4%,22.9%,-8.8%,8.2%,10.2%
Cc1cn(C2CC(O)C(CO)O2)c(=O)nc1NC1CC1 (stereo not given),-7%,3.45%,-1%,-13%,0.6%,3.15%
O=S(=O)(N=N/C=C1\C=CC=CN1O)c1cccs1,-12.1%,6.3%,-8.25%,-1.15%,-26.4%,-21.1%
CC(=O)OCCOc1ccccc1Cl,2.75%,-5.8%,3.25%,-16.9%,-23.1%,-13.1%
"Cc1c2oc3c(C)ccc(C(=O)NC4C(=O)NC(C(C)C)C(=O)N5CCCC5C(=O)N(C)CC(=O)N(C)C(C(C)C)C(=O)OC4C)c3nc-2c(C(=O)NC2C(=O)NC(C(C)C)C(=O)N3CCC3C(=O)N(C)CC(=O)N(C)C(C(C)C)C(=O)OC2C)c(N)c1=O (stereo not given) (I: TV[Aze][Sar][NMeV] / II: TVP[Sar][NMeV]; ester I:1-I:C, II:1-II:C; linker I:N-II:N via Actinocin(1to9); configuration not given here)",90.3% (active),92.2% (active),92.5% (active),86.8% (active),89% (active),90% (active)
N#Cc1cnc(SCC(=O)O)nc1N,-27.2%,-39.6%,-15.5%,8.8%,-36.2%,-13.4%
COCn1c2ccc(OC(C)=O)cc2c2c(=O)oc(N(C)C)nc21,-14.8%,-31.6%,-29.4%,-5.5%,-11.6%,-11.7%
O=[N+]([O-])c1ccc(N=Nc2c(O)[nH]c3ccc(Br)cc23)cc1,22.4%,-20.2%,14.3%,10.8%,-15.4%,15.3%
CCCCS(=O)(=O)N(CCC)CCC,9.55%,-13.6%,5.25%,-18.1%,-3.95%,-13.3%

# From PubChem BioAssay (NCI)
